The source of these data is PubChem BioAssay (NCATS).

SMILES strings stand for the structures. Values joined by “and” are separate entries in the source; they are usually repeats but may differ in a detail not shown here. Identical values can stand only once. Results filed as inconclusive are left out. Active and inactive are the calls of the source. The call rests on the fitted dose curve. Square brackets hold non-standard residues; d marks the D form. Peptide text beside a SMILES is read from it. * marks the point of attachment. Sta = CC(C)C[C@H](N)[C@@H](O)CC(=O)O; Isovaleryl = CC(C)CC(=O)*

Assay [1] in a line: Cytotoxicity counterscreen for inhibitors of SARS-CoV-2 cell entry (AID 1645845). Further: nearly all actives have a fitted effect of over 50% in size. On activity change, negative = cytotoxicity: on the % scale 0 is the no-effect control and ±100 the full control effect. In a few lines: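 After a 15 min room-temperature ATPLite 1step step, luminescence reflected ATP remaining in HEK293-ACE2 cells exposed to compound for 1 h plus 48 h at 37 C, with percent activity set by cell and no-cell controls.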
Assay [2] can be described thus: Primary qHTS to identify inhibitors of SARS-CoV-2 cell entry (AID 1645846). Further: nearly all actives have a fitted effect of over 45% in size. The note with it: activity change, negative = inhibition: at 57.1 µM (top of the series) unless noted. In a few lines:
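HEK293-ACE2 (Expi293F, stable hACE2), 1500 cells/well, o/n 37C; cpd 23 nL pin, 1 h; MLV-PP w/ SARS-CoV-2-S (Wuhan-Hu-1, Δ19 C-term); 48 h 37C; Bright-Glo luminescence; normalized vs S-PP and bald PP.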
Potency means the concentration at half of the fitted maximal effect.

Turning to `O=C(O)CCC(=O)OC[C@@H](NC(=O)C(Cl)Cl)[C@H](O)c1ccc([N+](=O)[O-])cc1`, in assay [1], the Potency result is “inactive”. Also, the activity change, negative = inhibition in assay [2] was -2.41%.
Turning to `C[C@H](N)C(=O)N[C@@H](C)C(=O)NC1[C@H]2CN(c3nc4c(cc3F)c(=O)c(C(=O)O)cn4-c3ccc(F)cc3F)C[C@@H]12` (stereo partly drawn), the Potency entry in assay [1] is “inactive”. Besides, the activity change, negative = inhibition in assay [2] was -23%.
As to `COc1ccnc2c1CCCCC2S(=O)c1nc2ccccc2[nH]1` (stereo not drawn), the Potency result in assay [1] was “inactive”. For the same molecule, in assay [2], the activity change, negative = inhibition is -18.8%.
As for `CCN(CC)CC(=O)Nc1c(C)cccc1C`, the Potency result in assay [1] and in assay [2] was “inactive” each time.
For the molecule `O=c1ccc2ccccc2o1`, the Potency entry in assay [1] and in assay [2] was “inactive” each time.
For `FC(F)(F)C(F)(F)C(F)(F)C(F)(F)C(F)(F)C(F)(F)C(F)(F)C(F)(F)Br`, the Potency result in assay [1] is “inactive”. The activity change, negative = inhibition in assay [2] is -12.9%.
For the molecule `C/C(=C(\CCOP(=O)(O)O)SC(=O)c1ccccc1)N(C=O)Cc1cnc(C)nc1N`, in assay [1], the activity change, negative = cytotoxicity is 0.654% [at 5.25 µM] (inactive). Further, the outcome in assay [2] is “inactive [at 5.25 µM]”.
With `CC/C(=C(/CC)c1ccc(O)cc1)c1ccc(O)cc1`, the Potency entry in assay [1] is “inactive”. Also, the Potency in assay [2] was 17.8 µM (active).
With `CN(C)CCOC(c1ccccc1)c1ccccc1`, the Potency result in assay [1] was “inactive”. Moreover, the activity change, negative = inhibition in assay [2] was -13.9%.
With `CCN(CCCCOC(=O)c1ccc(OC)c(OC)c1)C(C)Cc1ccc(OC)cc1` (stereo not drawn), in assay [1], the Potency result was “inactive”. Moreover, in assay [2], the Potency is 14.1 µM (active).
Take `CC(C(O)c1ccc(O)cc1)N1CCC(Cc2ccccc2)CC1` (stereo not drawn): the Potency entry in assay [1] was “inactive”. Besides, the activity change, negative = inhibition in assay [2] was -24.3%.
In the case of `CCCN(CCC)C(=O)C(CCC(=O)OCCCN1CCN(CCOC(=O)Cc2c(C)n(C(=O)c3ccc(Cl)cc3)c3ccc(OC)cc23)CC1)NC(=O)c1ccccc1` (stereo not drawn), in assay [1], the Potency entry is “inactive”. Moreover, in assay [2], the Potency was 28.2 µM (active).
`O=Cc1ccccc1C=O`: in assay [1], the Potency result is “inactive”. Moreover, in assay [2], the activity change, negative = inhibition is -7.57%.
For the molecule `FC(F)(F)C(Cl)Br` (stereo not drawn), in assay [1], the Potency result was “inactive”. Moreover, the activity change, negative = inhibition in assay [2] is -18.5%.
`CO/N=C(/C(=O)N[C@@H]1C(=O)N2C(C(=O)O)=C(Cn3nnc(C)n3)CS[C@H]12)c1csc(N)n1`: the Potency result in assay [1] and in assay [2] was “inactive” throughout.
Take `CC(=O)N[C@H]1[C@H]([C@H](O)[C@H](O)CO)OC(C(=O)O)=C[C@@H]1N=C(N)N`: the Potency result in assay [1] is “inactive”. Besides, the activity change, negative = inhibition in assay [2] was -0.176%.
For `CC(=O)O[C@]1(C(C)=O)CC[C@H]2[C@@H]3C=C(Cl)C4=CC(=O)CC[C@]4(C)[C@H]3CC[C@@]21C` the same measures were “inactive” and -27.6%.
Take `CC(C)CC(=O)N[C@H](C(=O)N[C@H](C(=O)N[C@@H](CC(C)C)[C@@H](O)CC(=O)N[C@@H](C)C(=O)N[C@@H](CC(C)C)[C@@H](O)CC(=O)O)C(C)C)C(C)C` (Isovaleryl-VV[Sta]A[Sta]-OH): the Potency result in assay [1] was “inactive”. For the same molecule, in assay [2], the activity change, negative = inhibition is -12.9%.
For `CCOC(=O)Nc1ccc(NCc2ccc(F)cc2)nc1N`, the Potency result in assay [1] is “inactive”. Besides, the activity change, negative = inhibition in assay [2] is -22.5%.
In the case of `O=C1OC(c2ccc(O)cc2)(c2ccc(O)cc2)c2ccccc21`, the Potency result in assay [1] and in assay [2] was “inactive” each time.
Regarding `CCn1cc(C(=O)O)c(=O)c2cc(F)c(N3CCNCC3)nc21`, the Potency result in assay [1] and in assay [2] was “inactive” each time.
Consider `Cc1ccc(C(C)OC(=O)C2(C)CCC(C(=O)O)C2(C)C)cc1` (stereo not drawn), for which the Potency entry in assay [1] was “inactive”. In addition, the activity change, negative = inhibition in assay [2] is -10.3%.
On to `CC(=O)OCC(=O)Nc1cc(C#N)cc(NC(=O)COC(C)=O)c1Cl`, for which the Potency result in assay [1] and in assay [2] was “inactive” in each case.
Consider `Clc1ccc(Nc2nnc(Cc3ccncc3)c3ccccc23)cc1`, for which the Potency result in assay [1] was “inactive”. In assay [2], the activity change, negative = inhibition was -4.34%.
For the molecule `CC(C)(C)NCC(O)COc1cccc2c1CCC(=O)N2` (stereo not drawn), the Potency result in assay [1] and in assay [2] was “inactive” each time.
As to `CCOC(=O)[C@H](CCc1ccccc1)N[C@H]1CCc2ccccc2N(CC(=O)O)C1=O`, in assay [1], the Potency entry is “inactive”. For the same molecule, in assay [2], the activity change, negative = inhibition was -24.9%.
Turning to `CCC(=O)c1ccc(O)cc1`, the Potency entry in assay [1] and in assay [2] was “inactive” in each case.
For `C=C1C[C@H]2[C@@H]3C=C(C)C4=CC(=O)CC[C@]4(C)[C@H]3CC[C@]2(C)[C@@]1(OC(C)=O)C(C)=O`, the Potency result in assay [1] is “inactive”. The activity change, negative = inhibition in assay [2] stood at 2.39%.
`C[C@]12CC[C@@H]3c4ccc(O)cc4CC[C@H]3[C@@H]1CCC2=O`: the Potency entry in assay [1] and in assay [2] was “inactive” throughout.
`CC(=O)Oc1ccc(C(c2ccc(OC(C)=O)cc2)c2ccccn2)cc1`: the Potency entry in assay [1] and in assay [2] was “inactive” throughout.
For the molecule `CCN[C@@H]1C[C@H](N)[C@@H](OC2OC(CN)=CCC2N)[C@H](O)[C@H]1O[C@H]1OC[C@](C)(O)[C@H](NC)[C@H]1O` (stereo partly drawn), the activity change, negative = cytotoxicity in assay [1] is 0.776% [at 0.702 µM] (inactive). Besides, the activity change, negative = inhibition in assay [2] came out at 42.9% [at 0.702 µM].
With `O=C1c2cccc(O)c2C(=O)c2c(O)cccc21`, the Potency entry in assay [1] and in assay [2] was “inactive” in each case.
`COc1ccccc1N1CCN(CCCNc2cc(=O)n(C)c(=O)n2C)CC1`: the Potency entry in assay [1] was “inactive”. The activity change, negative = inhibition in assay [2] was -0.464%.
`Nc1ccc(S(=O)(=O)Nc2cnc3ccccc3n2)cc1`: the Potency result in assay [1] and in assay [2] was “inactive” throughout.
Take `COc1ccc2c(c1)c(CC(=O)OCC(=O)O)c(C)n2C(=O)c1ccc(Cl)cc1`: the Potency result in assay [1] and in assay [2] was “inactive” each time.
With `Cc1nnc(C(=O)NC(C)(C)c2nc(C(=O)NCc3ccc(F)cc3)c(O)c(=O)n2C)o1`, in assay [1], the Potency result is “inactive”. Moreover, the activity change, negative = inhibition in assay [2] was -86.5% and -69.6%.
Take `CC(COc1ccccc1)NC(C)C(O)c1ccc(O)cc1` (stereo not drawn): the Potency entry in assay [1] and in assay [2] was “inactive” in each case.
With `CCCCCCCCCCCCCCCC[N+](C)(C)Cc1ccccc1`, the values for the Potency in assay [1] and in assay [2] were 22.4 µM (active) and 17.8 µM (active), respectively.
With `NS(=O)(=O)c1cc(C(=O)O)c(NCc2ccco2)cc1Cl`, the Potency entry in assay [1] and in assay [2] was “inactive” each time.
Regarding `CCOC(=O)[C@H](CCc1ccccc1)N[C@@H](C)C(=O)N1C(=O)N(C)C[C@H]1C(=O)O`, the Potency entry in assay [1] was “inactive”. Further, the activity change, negative = inhibition in assay [2] is -10.6%.
In the case of `CC(=O)/C=C/C=C1/C2CCC(C2)C1(C)C` (stereo not drawn), the Potency entry in assay [1] is “inactive”. Moreover, in assay [2], the activity change, negative = inhibition is -3.44%.
Take `CC(C)NCC(O)COc1ccc(COCCOC(C)C)cc1` (stereo not drawn): the Potency entry in assay [1] and in assay [2] was “inactive” each time.
Turning to `CCN(CC)CC(=O)OCC(=O)[C@@]1(O)CC[C@H]2[C@@H]3CCC4=CC(=O)CC[C@]4(C)[C@H]3[C@@H](O)C[C@@]21C`, the Potency entry in assay [1] and in assay [2] was “inactive” in each case.
Regarding `O=C(OCC(O)CO)c1ccccc1Nc1ccnc2c(C(F)(F)F)cccc12` (stereo not drawn), the Potency result in assay [1] and in assay [2] was “inactive” each time.
